From PubChem BioAssay
Rows were chosen to be rich in hits. Some 8% of all compounds tested hit in one or more screens of this group.
PostGolgi yeast – growth inhibition of a yeast mutant, post-Golgi transport screen; post-Golgi transport phenotypic cell assay; inhibition, % at 10 µM; hit rate 0.9% among 98,000; AID 739;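 also: yeast cells grown in 1536-well plates; yeast grown about 18 h at 30C before absorbance read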
PostGolgi ctrl – inhibits growth of the yeast control strain. efflux-deficient yeast background strain, growth absorbance A615, 16 h. inhibition, % at 10 µM. hit rate 5% among 98,000
Cav32 inh – inhibitors of human Cav3.2 T-type calcium channel; O95180; Cav3.2-expressing cells, Fluo-4 calcium fluorescence FDSS; active compounds read low; B-score at 10 µM; hit rate 4% among 100,000; AID 449739;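 active = single-dose well whose peak fluorescence ratio is a statistical outlier from its plate by either plate-standardised score or position-corrected B-score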
Pyk2 oligo antag – Pyk2 (human) oligomerization antagonism | z-score (the deposit names both 25 µM and 10 µM) | hit rate 0.83% among 99,000 | Q293 cells, Pyk2 FERM NanoBiT luminescence; active compounds read low | AID 1347419;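 active = Z-score of -3 or lower, scaled per plate to the spread of control and sample wells; inactive = z-score above -3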;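 also: negative z-score means lost luminescence so less FERM oligomerization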
Target sequence (Q14289 whole entry, looked up): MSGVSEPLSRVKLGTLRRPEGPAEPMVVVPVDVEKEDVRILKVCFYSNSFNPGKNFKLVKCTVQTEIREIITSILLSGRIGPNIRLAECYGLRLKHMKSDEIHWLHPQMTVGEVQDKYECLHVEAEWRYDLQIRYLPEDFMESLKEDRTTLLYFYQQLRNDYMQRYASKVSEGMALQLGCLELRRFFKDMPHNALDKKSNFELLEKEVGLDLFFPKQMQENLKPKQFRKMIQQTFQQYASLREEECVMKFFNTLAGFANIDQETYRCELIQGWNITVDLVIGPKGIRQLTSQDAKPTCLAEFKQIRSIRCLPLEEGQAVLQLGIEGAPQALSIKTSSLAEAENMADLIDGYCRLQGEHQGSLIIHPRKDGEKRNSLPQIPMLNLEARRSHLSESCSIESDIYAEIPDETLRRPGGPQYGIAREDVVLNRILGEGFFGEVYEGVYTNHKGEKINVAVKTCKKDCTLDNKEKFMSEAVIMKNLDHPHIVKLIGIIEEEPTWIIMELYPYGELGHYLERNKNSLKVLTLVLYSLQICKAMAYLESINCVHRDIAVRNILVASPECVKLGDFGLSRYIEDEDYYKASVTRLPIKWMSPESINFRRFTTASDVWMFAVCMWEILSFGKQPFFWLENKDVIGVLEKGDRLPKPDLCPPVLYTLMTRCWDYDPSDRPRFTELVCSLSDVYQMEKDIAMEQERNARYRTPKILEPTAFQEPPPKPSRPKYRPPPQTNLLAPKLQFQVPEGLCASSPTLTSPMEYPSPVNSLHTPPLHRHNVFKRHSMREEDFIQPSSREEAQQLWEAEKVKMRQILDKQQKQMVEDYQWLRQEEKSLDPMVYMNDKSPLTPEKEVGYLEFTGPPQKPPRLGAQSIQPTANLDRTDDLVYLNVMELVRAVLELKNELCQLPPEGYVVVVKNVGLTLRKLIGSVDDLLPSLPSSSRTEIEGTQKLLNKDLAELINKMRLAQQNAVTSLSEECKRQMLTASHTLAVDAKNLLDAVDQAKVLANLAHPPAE
Numbers stand for hits; i = inactive; nt = no result shown. Rule as the data show it, unless noted: active = inhibition above about 30%; inactive = the rest.

SMILES	PostGolgi yeast	PostGolgi ctrl	Cav32 inh	Pyk2 oligo antag
COc1ccccc1C(CCN(Cc1cccs1)C(C)=O)c1ccco1 (configuration not stated)	i	38.5	-4.96	i
COc1ccc(-n2c(Cc3cccn3C)nnc2SCC(=O)Nc2ccc(C(C)=O)cc2)cc1	i	i	-8.4	nt
Cn1nnnc1SCC(=O)Nc1nc(-c2ccccc2)c(-c2ccccc2)o1	i	i	i	i
O=C(NCCC1=CCCCC1)c1ccc(Cl)c(S(=O)(=O)N2CCOCC2)c1	i	i	i	i
COc1cccc(NC(=O)c2ccccc2-c2nc(-c3ccccc3)no2)c1	i	41.6	i	i
Cc1noc(C)c1COC(=O)c1ccccc1Sc1ccccc1C#N	i	30.3	i	i
Cc1ccc(CN2C(=O)C(C)(C)Oc3ccc(C(=O)N4CCCCC4)cc32)cc1	i	i	-5.2	i
COCCN(C(=O)Cc1cccs1)C(C(=O)NCc1ccc(OC)cc1)c1ccc(C)cc1 (configuration not stated)	i	i	i	i
O=C(Nc1ccc(Cl)c(C(F)(F)F)c1)c1ccco1	i	i	-5.8	i
CN1CCN(c2nc3ccccc3nc2C(C#N)C(=O)OC2CCCCC2)CC1 (configuration not stated)	i	i	i	i
N#Cc1cc(N)ccc1Sc1ccc(Cl)cc1	i	53.2	i	i
CCOC(=O)C1CCN(C(=O)C2CCN(S(=O)(=O)c3cccc4cccnc34)CC2)CC1	i	31.6	i	nt
CCn1c(COc2cccc(C)c2)nc2ccccc21	nt	nt	-4	i
O=c1c2c(-c3cccs3)csc2ncn1-c1ccc(Br)cc1	i	38	i	i
CC(NC(=O)c1ccccc1Br)c1ccc2c(c1)CCCC2 (configuration not stated)	i	i	i	i
COc1ccccc1CN(Cc1nc2ccccc2c(=O)[nH]1)C(=O)Nc1ccc(C)cc1	i	31	-4.3	i
Cc1ccc2c(c1)c1c(n2C)-c2[nH]ncc2CC1	nt	nt	i	i
Cc1ccc(S(=O)(=O)Nc2ccc3nc(-c4cccn4C)[nH]c3c2)cc1	i	i	-5.7	i
OCCNc1nc(SCc2ccccc2)nc2sc3c(c12)CCC3	i	74	nt	i
CCOC(=O)c1sc(NC(=O)CSc2n[nH]c(-c3ccccc3)n2)c(C#N)c1C	i	41	nt	i
CCCC1CCc2c(c3ccccc3[nH]c2=O)O1 (configuration not stated)	i	i	i	i
CN1CCN(C(=O)CN(c2cc(C(F)(F)F)ccc2Cl)S(C)(=O)=O)CC1	i	i	nt	i
CS(=O)(=O)N(Cc1ccccc1)c1ccc(C(=O)NCc2cccnc2)cc1	i	i	i	i
COc1ccc(CCN(Cc2cc3cc(C)cc(C)c3nc2Cl)C(=O)C2CC2)cc1	i	i	nt	i
Cc1cccc(N2CCN(C(=O)c3cn(C)c(=O)c4c3c3ccccc3n4C)CC2)c1C	i	60	nt	i
SMILES	PostGolgi yeast	PostGolgi ctrl	Cav32 inh	Pyk2 oligo antag
CC1(c2nnc(-c3cccc(Cl)c3)o2)CC(c2cccc(Cl)c2)=NO1 (configuration not stated)	nt	nt	i	nt
Cc1cccc(Cn2cc(SCC(=O)Nc3nccs3)c3ccccc32)c1	i	i	-4.6	nt
O=C(Nc1sc2c(c1C(=O)NC1CC1)CCCCCC2)c1ccco1	i	57	i	i
CCOC(=O)c1ccc(OCc2c(C)noc2C)cc1	i	i	i	i
N#Cc1ccccc1Cn1c(=O)n(C2CCCC2)c(=O)c2ccccc21	i	30	-5.1	i
CCOC(=O)C1CCN(C(=O)CCNC(=O)c2cc(OC)c(OC)c(OC)c2)CC1	i	i	i	i
CCOC(=O)C1CCN(C(=O)c2sc3nc(-c4ccc(F)cc4)cn3c2C)CC1	i	i	nt	i
Cc1ccc(Sc2oc(/C=N/n3cnnc3)cc2Br)cc1	i	44.3	i	i
O=c1[nH]c(CSc2nnc(NCCCN3CCOCC3)s2)nc2cc(Cl)ccc12	i	i	i	i
O=C(NCCCCc1ccccc1)C1CC(c2ccccc2C(F)(F)F)=NO1 (configuration not stated)	nt	nt	i	nt
COCC(=O)NC1CCN(C(=O)Nc2ccc(Br)cc2)CC1	i	i	i	i
Cc1ccc(CNC(=O)c2cccc(-n3cnnn3)c2)cc1	i	i	i	i
CCCC(=O)Nc1ccc(NC(=O)CCc2ccccc2)cn1	30	i	i	i
CCOC(=O)Nc1c(C)n(C)n(-c2ccccc2)c1=O	nt	nt	i	i
CCO[C@H]1OC(C(=O)N2CCOCC2)=C[C@@H](c2coc3ccccc3c2=O)[C@@H]1CCCO	nt	nt	i	nt
CC(C)c1nc(SCC(=O)N2CCCc3ccccc32)c2c(=O)n(C)c(=O)n(C)c2n1	i	35	i	nt
C=CCn1c(SCc2c(C)noc2C)nc2sc3c(c2c1=O)CCCC3	i	i	-3.76	i
O=c1cc(-c2cccs2)oc2ccc(Cl)cc12	i	i	i	i
CC(NC(=O)c1ccc(F)cc1)c1ccc2c(c1)CCCC2 (configuration not stated)	i	i	-8.5	i
O=C(C1=C[C@H](c2ccccc2)C[C@H](OCc2ccc(CO)cc2)O1)N1CCN(Cc2ccc3c(c2)OCO3)CC1	nt	nt	i	nt
COc1cc(C)c(N)cc1C(C)C	i	i	i	i
CCn1c(SCC(=O)N(C(C)C)C(C)C)nnc1-c1cc2ccccc2cc1O	i	46.1	i	i
Cn1c(=O)c2c(nc(NC3CCCCC3)n2Cc2ccccc2)n(C)c1=O	i	i	i	nt
CC(OC1=CC(=O)CCC1)C(=O)c1ccccc1 (configuration not stated)	i	i	i	i
COc1ccc(OC)c(NC(=O)Cc2coc3ccc4ccccc4c23)c1	i	35	i	i
CCN(CC)S(=O)(=O)c1ccc(NC(=O)COC(=O)c2ccc(Br)o2)cc1	i	i	-4.7	i
O=C(Nc1ccc(Br)cc1)c1ccc(CSC2=NCCS2)cc1	i	34.2	i	i
Cc1c(-c2nc(N)nc(Nc3ccccc3F)n2)oc2ccccc12	i	35	i	i
Cc1ccc(S(=O)(=O)N/N=C2/CC(c3ccccc3)Oc3ccccc32)cc1[N+](=O)[O-] (configuration not stated)	i	36	i	i
Cc1ccc(C)c(S(=O)(=O)NCc2ccc(C(=O)NCc3ccco3)cc2)c1	nt	nt	i	i
